Laboratory results published in the antibiotic and cytotoxicity screens of Wong et al. (2023).
Among all 39,000 compounds or so, about 3,300 (8.5%) were called active. The full list was thinned out, with actives kept by preference.

Each compound was assayed on HepG2 (assay: cytotoxicity call (relative viability < 0.9)). Details: 10 µM.

Structure (SMILES)	cytotoxicity call
COc1oc(C(=O)NC2CCCCC2)c(-c2ccc(Cl)cc2)c1S(=O)(=O)c1ccc(Cl)cc1	inactive
Cc1cccc(OC[C@H](O)Cn2c(N3CCN(C)CC3)nc3c2c(=O)n(C)c(=O)n3C)c1	inactive
CC(C)(C)OC(=O)CC[C@]12N=C(c3ccc(OCCCO)cc3)O[C@H]1c1ccccc1CN(C(=O)c1ccccc1)C2=O	inactive
C[C@@H]1CN([C@@H](C)CO)C(=O)c2cc(NC(=O)C3CCCCC3)ccc2O[C@@H](C)CCCCO[C@@H]1CN(C)C(=O)Nc1cccc2ccccc12	active
N#Cc1cnc2c(C(N)=O)cnn2c1N	inactive
C[C@H](CO)N1C[C@H](C)[C@H](CN(C)S(=O)(=O)c2ccccc2F)Oc2ncc(C#Cc3ccncc3)cc2C1=O	active
C[C@@H]1CN([C@@H](C)CO)C(=O)Cc2cc(NC(=O)Cn3cnnn3)ccc2O[C@@H]1CN(C)S(=O)(=O)c1ccc(F)cc1	inactive
C[C@H]1CCCCO[C@H](CN(C)Cc2ccccc2)[C@@H](C)CN([C@@H](C)CO)C(=O)c2cc(NC(=O)NC3CCCCC3)ccc2O1	active
Cc1c(C(N)=O)nnn1-c1ccc(F)cc1	inactive
C[C@H](CO)N1C[C@H](C)[C@H](CN(C)S(=O)(=O)c2cccs2)Oc2ncc(C#Cc3ccccc3)cc2C1=O	inactive
CC(C)c1ccccc1Cc1cc(C(=O)Nc2ccc(S(=O)(=O)c3ccccc3C(C)(C)C)cc2)c(O)c(O)c1O	active
Cc1noc(C)c1S(=O)(=O)Nc1ccc2c(c1)C(=O)N([C@H](C)CO)C[C@@H](C)[C@H](CN(C)CC1CCCCC1)OCCCC[C@@H](C)O2	inactive
C[C@@H]1CN([C@@H](C)CO)S(=O)(=O)c2ccc(C#CCN(C)C)cc2O[C@H]1CN(C)Cc1ccc2c(c1)OCO2	inactive
C[C@@H]1CN([C@@H](C)CO)C(=O)c2cc(NC(=O)Cn3cnnn3)ccc2O[C@H]1CN(C)Cc1ccc(C(=O)Nc2ccccc2N)cc1	inactive
O=C1CN(S(=O)(=O)Cc2ccccc2)C[C@H]2[C@@H](c3ccc(C#Cc4ccc(F)cc4)cc3)[C@@H](CO)N12	inactive
C[C@H]1CN([C@@H](C)CO)S(=O)(=O)c2ccc(-c3cccnc3)cc2O[C@H]1CN(C)C(=O)c1ccc2c(c1)OCO2	inactive
C[C@@H]1CN([C@H](C)CO)C(=O)Cc2cc(NC(=O)Nc3ccc(C(F)(F)F)cc3)ccc2O[C@@H]1CN(C)Cc1ccncc1	active
COc1ccc(S(=O)(=O)N(C)C[C@@H]2Oc3cc(-c4ccccc4OC)ccc3S(=O)(=O)N([C@@H](C)CO)C[C@@H]2C)cc1	inactive
C[C@@H]1CN([C@@H](C)CO)C(=O)c2cc(N(C)C)ccc2O[C@@H](C)CCCCO[C@H]1CN(C)C(=O)Nc1cccc2ccccc12	inactive
O=C(O)CN1C(=O)c2cccc3cccc(c23)C1=O	inactive
C[C@H]([C@H](C)N1CC(=O)NC(=O)C1)N1CC(=O)NC(=O)C1	inactive
COc1ccc(NC(=O)N(C)C[C@@H]2OCCCC[C@H](C)Oc3ccc(NS(=O)(=O)c4ccc(F)cc4)cc3C(=O)N([C@@H](C)CO)C[C@@H]2C)cc1	inactive

Structure (SMILES)	cytotoxicity call
C[C@H](CO)N1C[C@H](C)[C@H](CN(C)C(=O)Nc2ccc(F)cc2)OCCCC[C@H](C)Oc2ccc(NC(=O)Nc3ccc(C(F)(F)F)cc3)cc2C1=O	inactive
COC(=O)[C@H](Cc1ccc(-n2cc(-c3ccc(C(=O)NO)cc3)nn2)cc1)N1CC2=C[C@H]([C@@H](O)Cc3ccccc3)n3c(=O)n(C)c(=O)n3[C@@H]2[C@@H](C2CC2)O1	inactive
Cc1noc(C)c1NC(=O)Nc1ccc2c(c1)CC(=O)N([C@@H](C)CO)C[C@@H](C)[C@@H](CN(C)Cc1ccc(C(=O)Nc3ccccc3N)cc1)O2	inactive
N[C@H]1CCCN(Cc2cccc(O)c2)C1	inactive
CCCNC(=O)Nc1ccc2c(c1)OC[C@H](C)N(C(=O)C1CCOCC1)C[C@H](C)[C@H](OC)CN(C)C2=O	inactive
C[C@H]1CCCCO[C@H](CN(C)S(=O)(=O)c2cn(C)cn2)[C@@H](C)CN([C@@H](C)CO)C(=O)c2cc(NC(=O)Nc3ccc(C(F)(F)F)cc3)ccc2O1	inactive
COc1ccc(NC(=O)N(C)C[C@H]2OCCCC[C@H](C)Oc3ccc(NC(=O)NC(C)C)cc3C(=O)N([C@@H](C)CO)C[C@@H]2C)cc1	inactive
CO[C@@H]1CN(C)C(=O)c2cc(NC(=O)C3CCCC3)ccc2OC[C@@H](C)N(C(=O)Nc2ccc(C(F)(F)F)cc2)C[C@H]1C	inactive
C[C@@H]1CN([C@@H](C)CO)C(=O)c2cccc(NC(=O)c3ccc(-c4nccs4)cc3)c2O[C@H]1CN(C)S(=O)(=O)c1ccc(Cl)cc1	inactive
COc1ccc(S(=O)(=O)N[C@@H]2C=C[C@H](CC(=O)N3CCN(c4ccccc4)CC3)O[C@@H]2CO)cc1	inactive
C[C@H]1CN([C@@H](C)CO)C(=O)c2cc(NC(=O)Cc3cn(C)c4ccccc34)ccc2O[C@H]1CN(C)Cc1ccc(Cl)c(Cl)c1	inactive
C[C@@H]1CCCCO[C@@H](CN(C)CC2CCCCC2)[C@H](C)CN([C@@H](C)CO)C(=O)c2cc(NC(=O)c3ccccc3)ccc2O1	inactive
COC(=O)/C=C/C(=O)OC	inactive
Cl.NCCc1ccc(O)c(O)c1	active
CCOc1ccc(NC(C)=O)cc1	inactive
COCC(=O)N1C[C@@H](C)[C@H](OC)CN(C)C(=O)c2ccc(NC(=O)Nc3ccccc3)cc2OC[C@H]1C	inactive
C[C@H]1CCCCO[C@H](CN(C)Cc2ccc3c(c2)OCO3)[C@@H](C)CN([C@@H](C)CO)C(=O)c2cc(NC(=O)NC3CCCCC3)ccc2O1	inactive
C[C@@H]1CN([C@@H](C)CO)C(=O)c2cc(NS(=O)(=O)c3cccs3)ccc2O[C@@H]1CN(C)Cc1ccc(-c2ccccc2)cc1	inactive
CC(=O)O.Cc1c(-c2ccc(O)cc2)n(Cc2ccc(OCCN3CCCCCC3)cc2)c2ccc(O)cc12	active
COCC(=O)Nc1ccc2c(c1)OC[C@H](C)N(C(=O)Cc1ccccn1)C[C@H](C)[C@@H](OC)CN(C)C2=O	inactive
C[C@H](CO)N1C[C@H](C)[C@@H](CN(C)S(=O)(=O)c2cccs2)Oc2ccc(NC(=O)Nc3cccc4ccccc34)cc2C1=O	inactive
C[C@H](CO)N1C[C@H](C)[C@H](CN(C)S(=O)(=O)c2cn(C)cn2)Oc2cc(C3=CCCCC3)ccc2S1(=O)=O	inactive

Structure (SMILES)	cytotoxicity call
O=C(C[C@@H]1CC[C@@H]2[C@H](COC[C@@H](O)CN2Cc2cc(F)ccc2F)O1)N[C@H]1CCN(Cc2ccccc2)C1	inactive
C[C@@H]1CN([C@H](C)CO)C(=O)c2cc(NC(=O)C3CCCCC3)ccc2O[C@@H](C)CCCCO[C@H]1CN(C)C(=O)c1ccncc1	inactive
COc1ccc([C@@H]2CC=CC[C@@H](C)Oc3ccccc3C(=O)N(C)[C@H](Cc3ccccc3)C(=O)N2)c(OC)c1	inactive
COc1ccc(CN(C)C[C@@H]2OCCCC[C@H](C)Oc3ccc(NS(=O)(=O)c4ccc(Cl)cc4)cc3C(=O)N([C@H](C)CO)C[C@@H]2C)cc1	active
OCC1OC(OC2C(O)C(CO)OC2(CO)OC2OC(CO)C(O)C(O)C2O)C(O)C(O)C1O (stereo unspecified)	inactive
C[C@H]1CCCCO[C@H](CN(C)S(=O)(=O)c2ccc(F)cc2)[C@@H](C)CN([C@@H](C)CO)C(=O)c2cc(NC(=O)Nc3ccc(C(F)(F)F)cc3)ccc2O1	inactive
Cc1ccc(S[C@]2(C(=O)NC(C)C)CC(=O)N(Cc3ccccc3Cl)[C@@H]2c2ccc(CO)cc2I)cc1	inactive
C[C@@H]1CCCCO[C@@H](CN(C)C(=O)C2CCCCC2)[C@H](C)CN([C@H](C)CO)C(=O)c2cc(NC(=O)c3ccncc3)ccc2O1	inactive
NC(=O)c1ncn([C@H]2O[C@@H](COP(=O)(O)O)[C@@H](O)[C@@H]2O)c1N	inactive
C[C@H](CO)N1C[C@H](C)[C@H](CN(C)Cc2ccc(C(=O)Nc3ccccc3N)cc2)OCc2cnnn2CCCC1=O	inactive
C[C@@H]1CN([C@H](C)CO)C(=O)c2c(c3ccccc3n2C)-c2ccccc2CO[C@@H]1CN(C)S(=O)(=O)c1ccc(Cl)cc1	inactive
Cc1ccc(S(=O)(=O)Nc2ccc3c(c2)C(=O)N([C@H](C)CO)C[C@@H](C)[C@@H](CN(C)Cc2ccc(Oc4ccccc4)cc2)O3)cc1	active
Cc1ccc(S(=O)(=O)N(C)C[C@H]2OCCCC[C@@H](C)Oc3ccc(NC(=O)NC4CCCCC4)cc3C(=O)N([C@@H](C)CO)C[C@H]2C)cc1	inactive
C[C@@H]1CN([C@H](C)CO)C(=O)c2cc(C#Cc3ccccc3)cnc2O[C@@H]1CN(C)C(=O)CCN1CCCCC1	inactive
Cc1ccc(CN)s1	inactive
C[C@H]1CN([C@@H](C)CO)C(=O)c2cc(NC(=O)Nc3ccc(C(F)(F)F)cc3)ccc2O[C@@H]1CN(C)Cc1ccc2c(c1)OCO2	active
C[C@H](CO)N1C[C@H](C)[C@@H](CN(C)C(=O)Nc2cccc3ccccc23)Oc2c(NC(=O)Nc3ccc(C(F)(F)F)cc3)cccc2C1=O	inactive
C[C@H](CO)N1C[C@H](C)[C@H](CN(C)CC2CCCCC2)OCCCC[C@H](C)Oc2ccc(NC(=O)Nc3ccc4c(c3)OCO4)cc2C1=O	active
COc1ccc(S(=O)(=O)N(C)C[C@H]2Oc3c(NC(=O)Nc4cccc5ccccc45)cccc3C(=O)N([C@H](C)CO)C[C@@H]2C)cc1	active
CC1C=CC=CC=CC=CC=CC=CC=CC(OC2OC(C)C(O)C(N)C2O)CC(O)C(C(=O)O)C(O)CC(=O)CC(O)CC(O)CC(O)CC(=O)CCCC(=O)CC(=O)OC1C(C)CC(C)C(O)CC(=O)c1ccc(N)cc1 (stereo unspecified)	active
CC(C)NC(=O)Nc1ccc2c(c1)C(=O)N([C@H](C)CO)C[C@@H](C)[C@@H](CN(C)S(=O)(=O)c1cn(C)cn1)OCCCC[C@H](C)O2	inactive
C[C@@H]1CCCCO[C@@H](CN(C)S(=O)(=O)c2cccs2)[C@@H](C)CN([C@H](C)CO)C(=O)c2cc(NC(=O)Nc3ccc(F)cc3)ccc2O1	inactive
